Reference: the supplement of paper PMC6555819

Legend:
Assay in all cases: PBM binding z-score (relative to random genomic background probes); higher = stronger binding; sequences stand for … in GC…GCGATTGACAGCGTAGAATGAAGG
[1] = system: FXR:RXRa (NR concentration 270 nM, RXRa partner concentration 90 nM)
How it was run: (§1)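 Regression normalization was applied to scanned fluorescence from custom Agilent 4×180K protein-binding microarrays. Before scanning, arrays were incubated 1 h with ligand-free nuclear receptor dimers, and binding was detected with antibodies against each partner (one per run). Binding z-scores use the random background probes as reference.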

[2] = system: LXRa:RXRa (NR concentration 270 nM, RXRa partner concentration 90 nM)
How it was run: as §1

[3] = system: LXRa homodimer (NR concentration 270 nM)
How it was run: as §1

[4] = system: LXRb:RXRa (NR concentration 270 nM, RXRa partner concentration 90 nM)
How it was run: as §1

[5] = system: LXRb homodimer (NR concentration 270 nM)
How it was run: as §1

[6] = system: PPARa:RXRa (NR concentration 270 nM, RXRa partner concentration 90 nM)
How it was run: as §1

[7] = system: PPARg:RXRa (NR concentration 180 nM, RXRa partner concentration 90 nM)
How it was run: as §1

[8] = system: PPARg:RXRa 270nM:90nM, anti-RXR (NR concentration 270 nM, RXRa partner concentration 90 nM)
How it was run: as §1

[9] = system: PPARg:RXRa 30nM:10nM, anti-RXR (NR concentration 30 nM, RXRa partner concentration 10 nM)
How it was run: as §1

[10] = system: PPARg:RXRa 90nM:30nM, anti-RXR (NR concentration 90 nM, RXRa partner concentration 30 nM)
How it was run: as §1

Sequence	PBM binding z-score [1]	PBM binding z-score [2]	PBM binding z-score [3]	PBM binding z-score [4]	PBM binding z-score [5]	PBM binding z-score [6]	PBM binding z-score [7]	PBM binding z-score [8]	PBM binding z-score [9]	PBM binding z-score [10]
TCTATAAGTTGATTAGGGCAACCGAAACAGCGGA	0.561	0.285	0.0111	0.135	-0.0997	1.13	0.429	2.02	3.59	2.83
CATATAGGGTCAGCTAGGCCAGAGTAGGGACGGC	4.43	3.32	-0.142	2.24	0.223	4.44	3.29	3.31	0.812	2.26
CAAACTGGGTCACCGGAAGGTCAAAGTCCGCATG	5.54	5.51	3.33	5	0.871	5.73	9.06	7.43	4.95	7.29
GCGACTGGCGCATCAGCAGGTTACCATAACTTAA	-0.425	-0.781	-0.313	-0.631	-1.19	-0.493	-0.0523	-0.785	-0.798	-0.75
CGTCCAAGGTCAAAGGTCCGTGAAGAGATGACGG	7.36	5.64	0.823	4.24	0.921	5.73	6.71	6.69	4.16	5.81
CCGACTGGGGCAGACAGGTTACCATACCATCCGG	-0.305	-0.476	-0.144	-0.341	-0.833	0.114	0.832	0.0365	-0.675	-0.262
AGAATGAGGTTATACGTAGATCCGGGAAGAAAGT	1.84	1.4	-0.0656	1.27	-0.0516	3.09	1.65	2.1	0.93	1.68
CCAGACAGGTGCAAGGTAACTCAGTCTGGTACGC	-0.53	-0.47	-0.166	-0.568	-0.694	-0.13	0.366	0.416	-0.287	0.128
TCGAGTAGGTTACCAATGGGGCATACAGCTTTCT	0.164	1.55	-0.441	1.04	-0.663	1.18	0.984	1.68	1.27	1.28
TTACCAAGGTGAAGGTCGTTAATCCCTCTGTAGA	1.32	1.12	-0.236	1.22	-0.624	2.49	2.65	3.89	1.82	3.43
ATCTCTAGGTAGCCAAGTTCAGTGAATGCCGAAC	-0.0679	-0.0761	0.135	0.15	0.335	0.168	-0.118	-0.148	-0.248	-0.291
ATATGTAGGTTACATCCGGGGCATTCAGGCTATG	0.427	2.23	0.412	1.16	1.07	3.19	5.17	4.28	1.77	3.18
CGTCCAAGGTCAATGCTAGGTCAGGGAAAGCATT	6.82	5.42	2.86	4.1	0.919	5.17	4.49	4.52	1.47	3.37
CGACCAAGGTCAAGGTCAGTGAAAGAGACTCGAA	7.76	5.28	0.72	4.53	0.222	6.07	6.71	6.54	2.6	5.32
ACAGACAGGTGATGAAGGTAAGTCAGGCTATCAT	-0.11	-0.19	-0.349	-0.143	-0.155	0.0808	0.554	-0.245	-0.266	-0.536
GGTCGGAGGACAAGGTCAGAGCTTTGTCCGTAGA	2.18	1.7	-0.109	1.42	-0.689	2.43	0.581	1.58	-0.506	0.714
ATCTCTAGGTAACGATAGTTCAGTGAATGCAAAT	0.157	4.89	0.491	1.33	0.408	0.791	0.696	0.807	0.214	0.514
TCTAGCAGGCCAGAGTGTCACTCAAGAGGTACGG	-0.276	-0.311	-1.03	-0.712	-1.41	0.336	0.89	1.81	1.93	1.97
TAGACAGGGTCAAAGGCCAGAGTACGAATGTCGA	7.27	4.51	-0.0175	3.89	0.611	5.99	7.49	6.93	4.3	6.42
ATCTCTAGGTAAAAGTTGAGTGAATCCCGAGGAT	0.0929	0.162	0.126	-0.0605	0.531	2.84	4.94	6.21	5.21	6.22
AGAACGAGGGCAATGAGTTGCTAGCACGGGTGGC	0.0307	-0.027	-0.614	-0.476	-0.767	1.23	1.05	0.875	-0.288	0.214
CAAACTAGGTCAAAGTTCAAAGTCGAGCCAACCA	7.56	6.56	5.94	5.99	2.08	7.43	13.3	10.7	12.3	12.8
GCTAGTTGGTCAGTAGAAGGTCACACACCGGTCG	1.88	2.35	2.32	2.24	0.231	2.69	1.13	2.23	0.306	1.54
AGAATGAGGTTAGTAAGATCAGGGAATTGCGGTC	0.169	0.283	-0.393	0.342	-0.18	1.6	1.07	1.06	0.16	0.634

Sequence	PBM binding z-score [1]	PBM binding z-score [2]	PBM binding z-score [3]	PBM binding z-score [4]	PBM binding z-score [5]	PBM binding z-score [6]	PBM binding z-score [7]	PBM binding z-score [8]	PBM binding z-score [9]	PBM binding z-score [10]
TTACCAAGGTGAAAGGTCTTTGATGCACGCCTTG	1.27	1.01	-0.494	1.07	-0.549	3.54	5.56	6.21	4.99	6.07
ACTAGCAGGCCAAGGGTCACTCATGATTAGTCCG	2.27	2.25	0.295	2.52	-0.498	4.38	7.52	7.48	6.27	7.65
GCTTGCGGGTCAAAGGTTATAGCATGAATAGAAT	7	5.1	0.347	5.46	-0.491	7.24	11.2	9.57	9.43	9.99
TAGCCTAGGTCATGCGTGCCAGTATAGTGTCGGC	4.03	3.31	0.471	1.75	-0.0531	3.69	2.33	2.39	0.347	1.23
TCTCGGAGGACGCGAAAGGTCAGAGCTCGACATC	2.41	3.21	1.27	2.37	-0.501	3.2	1.67	3.46	2.47	3.21
TCCCGGAGGACACGAAGGTCAGAGCTTTCCAGAG	1.21	1.09	0.214	0.838	-1.26	1.81	0.359	1.33	1.5	1.41
CCTTACGGGTCACTCCAGGTTATTGCATCGGAGT	5	7.62	2.75	5.48	0.61	4.32	3.25	3.54	1.08	2.44
GATTGTAGATCAAGGTTAAGAAAGACTAAGCTAA	-0.0604	0.349	-0.364	0.458	-0.63	1.72	1.47	2.51	0.605	2.28
CCTTACGGGTCACTCCTGGTTATAGCATCGGAGT	4.24	5.52	-0.0362	3.01	0.134	4.2	2.76	3.54	0.987	2.25
CCTGATAGGTCAATGGTCAGCTAAAGCAGCTCGC	5.01	3.98	0.776	2.92	0.415	4.48	4.56	4.96	2.53	4.35
ACTATTAGTTGACTTAGGGCCACCGATACGACGC	0.803	0.394	0.324	0.152	0.713	0.121	1.07	0.422	0.18	0.363
CCTTACGGGTCAAGGTTAGAGCACGGGTGGTACG	5.52	3.41	-0.175	2.64	-0.214	4.92	4.33	4.83	1.86	3.37
ATCTCTAGGTAAGACACAGTTCAGTGAAGAACGC	0.376	1.1	1.08	0.767	1.15	0.964	1.03	1.98	0.784	1.72
GCTAGTTGGTCAGGAAAAGGTCACACACCGGTCG	3.35	3.85	3.43	3.75	0.375	4.05	2.57	3.82	1.41	3.07
ATATGTAGGTTAAGGGTCATACAGGTTGGTTCGC	4.79	4.61	2.43	4.61	1.28	6.57	12.1	10.2	9.63	12.5
ATATGTAGGTTAGCTGGGGTCGTTCAGACTAGGC	1.41	3.09	0.399	2.71	0.5	3.82	3.96	3.57	1.33	2.73
CAGCCTAGGTCAGGGCCAGGATAGGAGGAACGTT	1.84	0.87	-0.49	0.522	-1.06	2.04	0.835	1.15	-0.0382	0.556
CCGAGTAGGTTATGGGGCATTCACGCAACGGTGA	0.165	0.583	-0.0835	0.908	0.284	2.27	3.48	4.67	2.32	4.69
TAGCCCAGGTCATGGGCCAGTATACCACGCGAAC	5.49	3.68	0.403	2.34	-0.434	4.31	3.87	3.37	0.448	2.04
CGAACTAGGTCATTGACAGGACAGTGACTAGTAA	4.31	2.96	0.385	1.79	0.0478	4.71	7.47	6.11	3.43	5.59
TCTTGTAGATCAAAGGTTAAAAAAGCCGAAGCCT	1.88	2.35	0.549	2.44	0.41	4.79	8.35	8.18	7.69	9.24
GCTCGAAGGACAAGGTCAGAGCTTTGTCCGTAGA	1.53	1.79	-0.456	0.996	-0.575	2.56	0.738	1.72	-0.296	0.829
AGAACGAGGGCACGCTGAATTGATAGCAGAGTAG	0.635	0.375	-0.408	0.0938	-0.694	1.92	2.24	2.02	0.73	1.04
GCAGACAGGTGAAACGCAGGTAACTCCGGGTGGC	-0.276	0.017	-0.496	-0.36	-1.37	0.805	0.312	0.0906	-0.41	-0.188
